Assay outcomes deposited in PubChem BioAssay by several laboratories.
Rce1 inh: inhibitors of yeast Ras-converting enzyme; Q03530; yeast membranes, quenched prenylated peptide cleavage fluorescence; calls only; 0.27% of 290,000 active; AID 2563;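 active = fall in fluorescence gain of 50% or more versus controls, with final raw signal at or below 3038400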;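 also: plate controls were neutral control wells for no effect and wells lacking membranes for full effect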
Target sequence (Q03530 whole entry, looked up): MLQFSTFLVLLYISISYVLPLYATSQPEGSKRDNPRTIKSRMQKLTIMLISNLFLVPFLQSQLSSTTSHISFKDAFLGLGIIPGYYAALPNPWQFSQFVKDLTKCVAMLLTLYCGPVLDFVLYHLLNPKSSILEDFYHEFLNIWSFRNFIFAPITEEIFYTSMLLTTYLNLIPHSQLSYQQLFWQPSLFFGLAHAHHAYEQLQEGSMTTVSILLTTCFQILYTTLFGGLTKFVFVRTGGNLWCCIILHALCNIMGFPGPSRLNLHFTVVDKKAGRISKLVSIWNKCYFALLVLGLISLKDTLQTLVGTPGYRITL
TIM10 inh: growth inhibitors of TIM10 yeast strain. AID 463195. S. cerevisiae TIM10 strain growth, BacTiter-Glo luminescence, 24 h. 1.4% of 330,000 active. inhibition, % at 10 µM;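 active = inhibition of 40% or more at the single tested concentration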;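 also: wild-type TIM10 isogenic control strain grown at permissive 25 °C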
tim23-1 inh: growth inhibitors of tim23-1 mutant yeast | 1.3% of 330,000 active | S. cerevisiae tim23-1 growth, BacTiter-Glo luminescence, 24 h | AID 463212 | inhibition, % at 20 µM;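 active = growth inhibition of the mutant yeast at or above 50%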;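 also: temperature-sensitive mutant grown at 25 °C; plate controls were DMSO-treated mutant yeast for no effect and medium wells lacking yeast for full effect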
tim10-1 inh: inhibits growth of tim10-1 mutant yeast | S. cerevisiae tim10-1 ts strain growth, BacTiter-Glo, 24 h | inhibition, % at 20 µM | 2.2% of 330,000 active | AID 463190;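 active = inhibition of at least 40%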;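 also: mutant grown at 25 °C; 0% = DMSO wells with yeast and 100% = wells holding no yeast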
PfHsp90 set2: growth inhibition of yeast expressing Plasmodium Hsp90 | inhibition, % at 9.4 µM | AID 504621 | 0.32% of 310,000 active | S. cerevisiae expressing PfHsp90, BacTiter-Glo ATP, 48 h; yeast lacking PDR1 and PDR3 efflux regulators;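 active = every replicate shows inhibition above about 80%, whatever the replicate mean, limit read from the data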;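 also: 0% = DMSO neutral controls and 100% = 20 µM radicicol positive controls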
tim23-1 confirm: tim23-1 yeast growth inhibition, confirmed; shares compounds with tim23-1 inh; 83% of 4,400 active; inhibition, % at 20 µM; S. cerevisiae tim23-1 growth, BacTiter-Glo luminescence, 24 h; AID 463218;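 active = inhibition above about 39% in either of two replicate wells at 20 µM, limit read from the data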;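 also: temperature-sensitive tim23-1 mutant grown at 25 °C; 0% = DMSO wells with yeast and 100% = medium wells without yeast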
Starred values were filed as active, the others as inactive; i = inactive; / = no result shown; + = active, no number; ! = a repeat was not active. Only some compounds are listed: those with a hit (about 3.7% of all), similar ones and a draw of the others.

SMILES	Rce1 inh	TIM10 inh	tim23-1 inh	tim10-1 inh	PfHsp90 set2	tim23-1 confirm
COc1cc(S(=O)(=O)n2nnc3ccccc32)c(OC)cc1Cl	i	25.3	61.2*	39.9	12.2	56.4*
C/C(=C\c1ccc2c(c1)OCO2)C1Nc2cccc3cccc(c23)N1	/	22.4	51.5*	30.7	0.2	47.2*
CCOc1ccc(NC(=O)CSc2nnnn2C2CCCC2)cc1	/	19.0	8.9	-12.8	18.0	/
O=C(Nc1oc2ccccc2c(=O)c1-c1ccc(Br)cc1)c1ccco1	i	24.2	52.0*	19.4	-2.9	41.1*
COc1cc2ccccc2cc1C(=O)Nc1ccc(C)cc1	i	-0.1	59.0*	-3.8	1.8	64.2*
Cc1nnc2n(Cc3ccccc3)c(=O)c3c4c(sc3n12)COC(C(C)C)C4 (stereo not given)	i	-1.0	54.9*	26.4	-12.0	37.8
Cn1c(O)c(N=NC(=O)CNC(=O)c2cccnc2)c2ccccc21	i	7.9	-2.2	-4.5	-92.6	/
COCCNc1c2c(nc3c(-c4ccccc4)c(C)nn13)CCCC2	i	22.9	50.4*	32.4	20.8	37.5
O=C(Nc1ccc(C(=O)N2CCCc3ccccc32)cc1)c1cccs1	/	7.4	51.9*	4.1	3.5	44.3*
CCc1ccc(C(=O)CN2C(=O)NC3(CCCCCC3)C2=O)cc1	/	3.4	50.6*	13.0	4.5	32.4
COc1ccc2c(c1)-c1nc(NC(=O)c3cccs3)sc1CC2	i	29.6	53.4*	38.2	-7.7	48.5*
Cc1nc2nc(-c3cccs3)[nH]c2cc1Br	i	12.7	61.3*	-7.4	30.3	55.0*
CC(CCC(C)C(C)(C)C)[C@@H]1CC[C@H]2C3C[C@H](OS(O)(=S)=S)[C@H]4C[C@H](OS(O)(=S)=S)[C@@H](OS(O)(=S)=S)C[C@]4(C)[C@H]3CC[C@]12C (stereo not given in full) (tested in a mixture with another compound)	/	-58.6	56.0*!	-62.2	108.7*	11.3
COCc1cc(C)c(C#N)c(=S)[nH]1	i	16.0	17.3	-3.1	5.8	/
O=C(Nc1cc(S(=O)(=O)N2CCCCC2)ccc1O)c1ccccc1NS(=O)(=O)c1ccc(F)cc1	i	-10.6	11.9	2.2	26.9	/
COc1ccc(S(=O)(=O)Nc2ccc(Cl)cn2)c(C)c1C	i	-8.9	11.0	7.9	/	/
COC(=O)c1sc(NC(=S)NC(=O)c2ccccc2C)nc1C	i	15.3	18.5	3.5	13.7	/
Cc1cc2ccccn2c1C(=O)c1cc([N+](=O)[O-])cc([N+](=O)[O-])c1	i	37.9	56.5*	39.4	12.8	66.8*
CC(C)(C)C(=O)c1sc(Nc2ccccc2)nc1N	i	6.3	53.3*	-34.1	-114.1	40.9*
CC(=O)Nc1ccc(C2CC(c3ccc(Cl)cc3)=NN2c2ccccc2)cc1 (stereo not given)	i	22.6	63.1*	38.3	-8.5	41.5*
Brc1ccc(OCc2nnnn2-c2ccccc2)cc1	i	7.7	51.8*	-7.6	-11.2	38.8*
COc1cn(-c2ccccc2)nc1C(=O)Nc1ccc(C)cc1	i	29.6	50.4*	-51.1	25.7	39.2
CN(C)CCCN(Cc1ccccc1)C(=S)Nc1cccc(C(F)(F)F)c1	i	5.3	8.3	24.7	-0.4	/
O=C(Nc1cccnc1)C(Cc1ccccc1)n1cccc1 (stereo not given)	i	3.9	3.7	16.0	0.8	/
C=CCc1ccccc1OCC(=O)N/N=C/c1ccc(OC(C)=O)cc1OC(C)=O	i	36.0	62.6*	20.0	1.9	54.6*
SMILES	Rce1 inh	TIM10 inh	tim23-1 inh	tim10-1 inh	PfHsp90 set2	tim23-1 confirm
O=C(CCSc1ccc(Cl)cc1)NC12CC3CC(CC(C3)C1)C2	+	39.7	51.5*	38.0	-5.3	45.8*
O=C(Nc1nccs1)c1nc(-c2ccccc2)n(-c2ccccc2)n1	i	7.7	11.1	1.5	-5.6	/
Cc1ccc(/C=N/n2c(C3CCCCC3)n[nH]c2=S)s1	i	19.6	4.6	17.5	-14.2	/
O=C(N/N=C/c1coc2ccc(Cl)cc2c1=O)c1ccncc1	i	-12.0	65.7*	7.8	-0.7	55.8*
O=C1CS(=O)(=O)N(Cc2ccc(F)cc2)c2ccccc21	/	25.2	52.8*	29.5	-2.5	47.0*
COc1ccc2[nH]c(C)cc(=O)c2c1	i	-9.8	-0.8	-1.0	4.6	/
O=C(NNC(=O)C1CC(=O)N(Cc2ccccc2)C1)c1ccc(Br)cc1 (stereo not given)	i	3.4	-4.3	-16.3	6.9	/
COc1cccc(C(=O)Oc2ccccc2/C=C\C(=O)c2cc3ccccc3o2)c1	i	/	/	/	-0.7	/
CN(Cc1cccc(F)c1)C(=O)c1ccc(S(=O)(=O)N2CCOCC2)cc1	/	6.9	10.7	10.1	-9.2	/
COc1cc(/C=N/n2cc(-c3ccccc3)[nH]c2=S)cc(OC)c1O	i	-0.2	6.8	8.2	-61.1	/
CCOc1ccc(/C=N/n2c(C3CCCCC3)n[nH]c2=S)cc1	i	36.8	73.9*	28.2	49.7	21.2
O=C1CCSc2ccc(Cl)cc2N1Cc1ccccc1	i	6.1	11.4	17.9	-45.9	/
O=Cc1cc2cc3c(cc2nc1Cl)OCCO3	i	13.2	72.6*	14.6	/	51.6*
CCN(CC)c1ccc(C(=O)Nc2cccc(F)c2)cc1	i	18.7	64.9*	21.1	11.7	73.3*
CCCN1CCN(C(=S)Nc2ccccc2C(F)(F)F)CC1	i	6.1	-1.2	9.1	11.2	/
COc1ccc(CNC(=O)C(=O)NCC2OCCCN2S(=O)(=O)c2cccs2)cc1 (stereo not given)	i	1.7	17.1	3.2	4.3	/
CC(=O)n1nc(-c2ccccc2)cc1-c1ccccc1	i	28.0	42.0	23.0	0.5	/
CCn1c(N2CCN(S(=O)(=O)c3ccc(OC)cc3)CC2)nc2ccccc21	i	-12.3	59.4*	-12.3	6.8	44.4*
Cc1ccc(-c2cc(NC(=O)c3ccccc3[N+](=O)[O-])n[nH]2)cc1	i	9.8	7.3	4.4	3.8	/
Brc1ccc(C2Nc3cccc4cccc(c34)N2)cc1	/	/	/	/	-17.8	/
Cc1ccc(/C=C(\NC(=O)c2ccc(C)cc2)c2nc(=S)[nH][nH]2)cc1	i	28.1	53.3*	20.8	0.4	35.5
Cc1ccnc(NC(=O)c2cc(F)c(F)cc2Cl)n1	i	19.9	62.2*	28.4	-17.6	46.8*
Cc1c(Cl)cccc1NC(=O)Cn1nc(C)n2cccc2c1=O	i	1.8	11.7	25.3	18.0	/
Cc1cccc(N2CCN(C(=O)CN3CCOc4ccccc43)CC2C)c1 (stereo not given)	i	2.5	25.3	22.8	/	/
O=C(N/N=C/c1cc(Cl)cc(Cl)c1O)c1ccncc1	i	37.8	54.0*	1.8	-58.3	62.4*
